# MITF act: increases MITF-driven TRPM1 promoter luciferase signal; SK-MEL-5 TRPM1-promoter luciferase, 24 h; % of positive control, neutral wells = 0; actives 0.75% (n = 300,000); AID 588334; activation, % at 12.5 µM;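 active means mean activation of at least 80% with every replicate also reaching 80%; inconclusive means mean reaches 80% but some replicate falls short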;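 further: 0% = neutral control wells and 100% = parthenolide positive control wells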
# Wnt act: activates Wnt/beta-catenin signaling in a reporter cell assay; activator, plate reader; activation, % at 9.35 µM; actives 1.2% (n = 300,000); AID 743398; in the data active means activation above about 30%, passing the limit was not always enough; inconclusive means no clear call, values can overlap the other calls;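 further: 0% = neutral control wells and 100% = positive control wells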
# FXN GAA850 act: activators of GAA850 frataxin (FXN) promoter | HEK293 lucGAA850 FXN promoter luciferase reporter, 24 h; percent of 10 µM SAHA response | activation, % at 6 µM | actives 0.56% (n = 360,000);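 active means activation above the average of all compounds screened plus 3 SD, cutoff fixed separately per campaign, cut at about 7.5% in these data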;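 further: 0% = DMSO wells and 100% = 10 µM SAHA wells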
# esBAF inh: inhibitors of esBAF chromatin remodeling in mouse ES cells. Bmi1-luciferase knock-in reporter, 24 h; 100% = twice the neutral-well signal. reporter increase, % at 12.5 µM. actives 2% (n = 350,000). AID 602393; in the data active means activation above about 40%; inconclusive means no clear call, values can overlap the other calls;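 further: 0% = median of the plate's neutral control wells and 100% = double that signal; a rise in the Bmi1 reporter signal indicates esBAF inhibition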
# C2C12 statin: protects C2C12 myotubes from simvastatin toxicity; AID 602340; actives 0.78% (n = 330,000); rescue of ATP level, % at 7.49 µM; ATP luminescence, 48 h; scaled: DMSO 0, geranylgeraniol control 100;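 active means mean ATP rescue above about 67%, or every replicate alone reaching that limit, limit read from the data, passing the limit was not always enough; inconclusive means no clear call, values can overlap the other calls; inactive means mean under the limit and some replicate under it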;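 further: myotubes were challenged with 10 µM simvastatin during compound exposure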
# Starred values were filed as active, the others as inactive; ? = inconclusive; · = not tested or not shown. Rows were chosen to be rich in hits. Some 3.3% of all compounds tested hit in one or more screens of this group.
SMILES,MITF act,Wnt act,FXN GAA850 act,esBAF inh,C2C12 statin
O=C(C[C@@H]1C=C[C@H](NC(=O)Nc2ccccc2)[C@@H](CO)O1)NCc1cccc(F)c1,·,·,·,4,-5
Cc1ccc(/C=C/C(=O)c2ccc(O)cc2)cc1,73,0,1,·,·
O=C(Nc1ccc2c(c1)CCC2)c1ccc(Cl)nc1,20,11,5,82*,1
CC(C)Cc1ccc(/C=C/C(=O)N2CCOCC2)cc1,103*,17,4,52*,14
COc1ccc(-c2cn3cc(Cl)ccc3n2)cc1OC,38,15,5,69*,-4
C#CCSc1nnc(-c2ccc(OC)cc2)o1,68,38*,6,43*,13
C/C(=N\Nc1nc(C)cc(-c2ccccc2)n1)c1ccccc1,·,0,1,63*,-20
C[C@@H]1CCCCO[C@H](CN(C)C(=O)Cc2ccccc2)[C@H](C)CN([C@H](C)CO)C(=O)c2cc(NC(=O)c3ccccc3)ccc2O1,·,·,·,-2,·
Cc1sc2nc(C(C)C)nc(SCC(=O)NC3CC3)c2c1C,-17,-3,-2,6,-6
CCOc1cccc(C(=O)NC2CCCCC2)c1,54,-1,6,53*,-9
Cc1noc(C)c1C(=O)Nc1nc(-c2cc(F)ccc2F)cs1,30,9,4,74*,-1
CC1CCN(c2oc(-c3ccccc3Cl)nc2C#N)CC1,94*,15,1,53*,·
O=C(Nc1ccccc1Br)c1ccc(N2CCCC2=O)cc1,87*,37*,4,55*,-3
CCn1c2ccccc2c2cc(/C(C)=N/O)ccc21,5,-2,4,1,-9
O=c1c2c3c(sc2nc2n1CCCC2)CCCC3,-1,·,4,48*,4
CCc1nonc1NC(=O)c1oc2cc(C)c(C)cc2c1C,86*,25,3,13,4
COc1ccc(S(=O)(=O)N(C)C[C@@H]2OCCCC[C@@H](C)Oc3ccc(NC(=O)Nc4ccccc4)cc3C(=O)N([C@H](C)CO)C[C@H]2C)cc1,·,·,·,2,·
CC(C)NC(=O)c1cc2ccccc2o1,·,-2,-2,1,1
Cc1nc2ccc(NC(=O)Cc3cccs3)cc2s1,88*,61*,2,71*,11
COc1ccc(NC(=O)/C=C/c2ccco2)cn1,118*,?,5,44*,8
CCC(=O)N(C)C[C@H]1Oc2cc(-c3ccncc3)ccc2S(=O)(=O)N([C@H](C)CO)C[C@@H]1C,·,·,·,3,-12
N#C/C(=N\Nc1ccc(Br)cc1)C(=N)N1CCOCC1,92*,12,3,56*,-4
CCOC(=O)/C=c1\s/c(=C\c2c(OCC)ccc3ccccc23)c(=O)n1CC(=O)NCC1CCCO1 (stereo not given),-6,·,-3,·,·
CCCc1cc(C(=O)NCCc2ccccc2)no1,·,29,2,50*,2
c1ccc(N2CCN(c3cnccn3)CC2)nc1,·,·,0,9,·
SMILES,MITF act,Wnt act,FXN GAA850 act,esBAF inh,C2C12 statin
Cc1cc(C)cc(-n2c(SCC(=O)NCc3ccco3)nc3ccccc3c2=O)c1,-12,·,7,13,-15
Cc1ccc(NC(=O)Nc2ccc3c(c2)C(=O)N(C)[C@@H]2CC[C@H](CC(=O)NCC(F)(F)F)O[C@@H]2CO3)cc1,·,·,·,6,-9
CCC(=O)Nc1ccc2c(c1)OC[C@H](C)N(C(=O)CC1CC1)C[C@H](C)[C@@H](OC)CN(C)C2=O,·,·,·,-7,-13
C[C@H](O)C#Cc1ccc2c(c1)O[C@@H](CN(C)C(=O)Nc1ccccc1)[C@@H](C)CN([C@@H](C)CO)S2(=O)=O,·,·,·,-2,44
COc1ccc(O)c(/C=N/N2CCCCC2)c1,30,33*,3,6,-26
O=C(O)c1ccc(/C=C(\c2nc3ccccc3[nH]2)c2nc3ccccc3s2)cc1,-7,42*,3,·,·
Fc1ccccc1NC(=S)NCCc1ccc(Cl)cc1,?,21,4,59*,16
CC(=O)c1sc(Nc2ccccc2)nc1C,·,1,·,36,4
CCNC(=O)C[C@H]1C=C[C@H](NC(=O)NC2CCCCC2)[C@@H](CO)O1,·,·,·,-4,-2
O=C(N/N=C/c1c[nH]c2ccccc12)c1sc2ccccc2c1Cl,38,·,1,60*,-10
COc1cccc(NC(=O)COC(=O)c2sccc2C)c1,108*,7,4,50*,6
COc1cc2c(cc1OC)CN(c1ncccc1[N+](=O)[O-])CC2,93*,22,6,?,3
